Experimental findings from PubChem BioAssay AID720542 (National Center for Advancing Translational Sciences (NCATS), 2013) are described below.

In all, about 360,000 compounds went through this assay and about 740 (0.21%) were called active. Roughly 2% stayed inconclusive and do not appear here. Calls come from the whole dose curve; as a rule, active = well fitted inhibition curve with a large enough effect; inconclusive = small, poorly fitted or top-dose-only effect; inactive = no such curve, though single readings can be large or run the other way. The list comes from a sample in which actives are over-represented; it also holds similar structures and randomly drawn compounds. A call without a number means that no potency is given here.
Potency is the fitted concentration of half-maximal effect.

The subject of the experiment is Plasmodium falciparum AMA1 (3D7) - RON2 peptide interaction. Briefly: qHTS for Inhibitors of AMA1-RON; Towards Development of Antimalarial Drug Lead: Primary Screen. Note: nearly all actives have a fitted effect of over 45% in size. To be noted: AlphaScreen AMA1-biotinylated RON2 peptide binding; series mostly up to 58.2 µM. From the text: Plasmodium, the causative agent of malaria, is one of the world's deadliest parasitic diseases. Currently there is no vaccine available and there is widespread resistance to common anti-malarial drugs. This warrants novel, alternative approaches for developing improved therapy. During infection, one such essential interaction is between two parasite proteins, the apical membrane antigen1 (AMA1) that is translocated onto the merozoite surface and the rhoptry neck protein 2 (RON2), which is transferred to the red blood cells (RBC) membrane during invasion (Besteiro et.al., 2009). Recently, the Miller lab has shown that the interaction between AMA1 and RON2 is essential for junction formation of the parasite with the host cell (Srinivasan et.al., 2011). The binding of the RON2 peptide to the hydrophobic pocket in AMA triggers the formation of the moving junction which provides a firm anchor for the parasite to pull itself into the RBC using its actin-myosin motor; an irreversible step that commits the parasite for invasion. Only one AMA1 and RON2 genes exists in Plasmodium and there are no alternate pathways. Moreover, the region corresponding to RON2 peptide is conserved in all P. falciparum isolates for which sequences are available. The key residues in the AMA1 hydrophobic pocket that binds RON2 are also conserved and indicate a functional constraint governing this essential step in invasion since a short RON2 peptide (RON2L) corresponding to the binding region on AMA1 is sufficient to compete with the native RON2 protein and inhibits invasion (Tonkin et.al, 2011). Therefore, developing small molecule inhibitors of this interaction offers a promising target opening a new arena for anti-malarial therapeutics drug design.
In collaboration with the Miller lab, a quantitative High Throughput Screen using the AlphScreen technology was developed using a recombinant his-tagged AMA1 and a biotinylated RON2 peptide. This fluorescent screen was assayed against the NIH Molecular Libraries Small Molecule Repository (MLSMR). Inhibition of this protein-protein interaction is the desired outcome of this assay. However, due the limitations of this AlphaScreen assay, a large number of artifacts were observed. An AlphaScreen counterscreen was run to identify the true inhibitors, triage compound activity, and weed out false positives.
NIH Chemical Genomics Center [NCGC]
NIH Molecular Libraries Probe Centers Network [MLPCN]
Assay Submitter (PI): Louis Miller, National Institute of Allergy and Infectious Disease (NIAID)
Two microliters of his-tagged AMA1 3D7 allele protein (final concentration 25 nM) was dispensed into a 1,536-well assay plate. Small molecules and positive control peptides were pin-transferred (23 nL or 46 nL) via Kalypsys pin-tool equipped with a 1,536-pin array, resulting in final compound and peptide concentration ranges of 91.5 nM - 57.2 µM, and 15.6 nM - 2.00 µM, respectively. Unlabeled RON2 peptide or R1 peptide ([…]) that specifically binds the 3D7 AMA1 was used as a positive control that inhibited the binding of RON2L to AMA1. After 15 minutes incubation, 1 uL of biotinylated RON2 peptide (final concentration 25 nM) or buffer were dispensed and the assay plate was incubated for an additional 30 minutes at room temperature and protected from light. This was followed by an addition of 1 uL mixture of donor and acceptor beads (10 ug/mL final concentrations for each). The plates were incubated for 30 min at room temperature and read using the EnVision(R) plate reader (PerkinElmer). Maximum inhibition response was normalized to the positive control signal while no inhibition response was normalized to the DMSO treated wells.
`Cc1ccc(N(C(=O)Cc2cccs2)C(C(=O)NCC2CCCO2)c2ccncc2)cc1` (configuration not stated): the Potency entry was “inactive”.

As for `OCC#CC[N+]1(CC#Cc2ccccc2)CCCC1`, the Potency entry is “inactive”.

Consider `Cc1c(C)c2c(OCC(=O)N[C@@H](C(=O)O)c3ccccc3)cc3c(c2oc1=O)CCC(C)(C)O3`, for which the Potency entry is “inactive”.

With `CCC1SC2=NCCN2C1(O)c1ccc(Cl)cc1` (configuration not stated), the Potency entry was “inactive”.

For `Cc1noc(C)c1S(=O)(=O)N(C)Cc1ccccc1`, the Potency result is “inactive”.

With `Cc1cc(NC(=O)CSc2nnnn2-c2ccc(F)cc2)no1`, the Potency result is “inactive”.

Consider `CC1CCC(NC(=O)CN(C)S(=O)(=O)c2ccc3c(c2)c(=O)n(C)c(=O)n3C)CC1` (configuration not stated), for which the Potency result was “inactive”.

As for `CN(C(=O)CN(CCO)CC(=O)N(C)C(C)(C)Cc1ccccc1)C(C)(C)Cc1ccccc1`, the Potency result was “inactive”.

For the compound `Nc1ccc2c(c1)C(=Cc1cccnc1)c1ccccc1-2`, the Potency was 20 µM (active).

As to `CCOC(=O)CC(SP1(=S)OCC2(CCCCO2)C(C2CCCCO2)O1)C(=O)OCC` (configuration not stated), the Potency entry is “inactive”.

In the case of `CCCCCOC(=O)C1=C(C)Nc2nnnn2C1c1ccc(OC)c(OC)c1OC` (configuration not stated), the Potency entry is “inactive”.

In the case of `O=S(=O)(c1ccc(Br)cc1)c1nc(-c2ccccc2)oc1NCc1cccnc1`, the Potency entry is “inactive”.

Take `Cc1cccc(CSc2nc3c(c(=O)n2C)SCC3)c1`: the Potency result is “inactive”.

On to `CC(C)CC(=O)N1CCN(Cc2ccccc2Br)CC1`, for which the Potency was 20 µM (active).

For `Cc1ccc(C2=C/C(=C\c3cccnc3)C(=O)O2)cc1`, the Potency result is “inactive”.

With `Cc1ccc(NC(=O)COC(=O)CCc2nc3ccccc3n2-c2ccccc2)c(C)c1`, the Potency result was “inactive”.

On to `Cc1coc(C)c1C(=O)CC1(O)C(=O)N(C)c2ccc(Cl)cc21` (configuration not stated), for which the Potency entry is “inactive”.

As to `CC(C)NC(=S)NN=C1CCCCCCCCCCC1`, the Potency entry is “inactive”.

For `CC(=O)Nc1nc(C)c(Cc2ccccc2)c(=O)[nH]1`, the Potency result was “inactive”.

As to `O=C1CC(=O)Nc2cc(S(=O)(=O)N3CCN(c4cccc(C(F)(F)F)c4)CC3)ccc2N1`, the Potency entry is “inactive”.

In the case of `CC(=O)c1ccc(NC(=O)C(C)NCc2ccc(Cl)cc2)cc1` (configuration not stated), the Potency result was “inactive”.

For `O=C(CSc1nnc(-c2ccncc2)o1)Nc1cccc(Cl)c1`, the Potency entry was “inactive”.
